Bioassay records as filed in PubChem BioAssay.
An excerpt weighted towards active compounds, which were near 7.2% of everything screened.
Lassa entry inh – inhibitors of Lassa virus binding or cell entry. Lassa virus pseudotype entry inhibition, cell reporter. Potency, µM (highest dose often 37.9 µM), for inactives: top-dose activity change, negative = inhibition, most hits filed as inhibitors. 300,000 tested, 1.2% active. AID 540256; calls by dose curve; tested in HEK293 cells; also: nearly all actives have a fitted effect of over 50% in size
Marburg entry inh – Marburg virus entry inhibition; Marburg virus pseudotyped entry inhibition, cell reporter; 300,000 tested, 1.8% active; Potency, µM (highest dose often 37.8 µM), for inactives: at the highest dose activity change, negative = inhibition, most hits filed as inhibitors; calls by dose curve; tested in HEK293 cells
RE007 growth inh – less growth of the S. pombe RE007 Vpr strain. Potency, µM (top dose mostly 92.2 µM), for inactives: at the highest dose activity change, negative = less growth, hits mostly inhibitors. 360,000 tested, 0.21% active. AID 651644. S. pombe RE007 Vpr strain, BacTiter-Glo ATP luminescence, 24 h; active = well fitted falling curve with a large enough effect; inconclusive = small, poorly fitted or top-dose-only effect; inactive = no such curve, though single readings can be large or run the other way; also: nearly all actives have a fitted effect of over 50% in size
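Fission yeast strain RE007, carrying one chromosomally integrated HIV-1 vpr copy, was seeded at OD 0.01 in PMG+AL medium with 23 nL pinned compound. After 24 h at 30 °C and 99% humidity, viability was read by BacTiter-Glo luminescence.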
Sm TGR block – blocks Schistosoma mansoni thioredoxin glutathione reductase; Q962Y6; 360,000 tested, 3% active; Potency, µM (doses to about 114 µM), inactives show at the highest dose activity change, negative = inhibition, usual class: inhibitors; purified TGR, DTNB reduction, TNB absorbance 405 nm; AID 485364; also: nearly all actives have a fitted effect of over 60% in size
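Kinetic colorimetric format: TGR-catalysed, NADPH-driven DTNB reduction monitored via TNB absorbance. Enzyme dispensed at 20 nM; compound exposure 15 min at room temperature before reaction start.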
FMDV inh – foot and mouth disease virus antiviral activity; FMDV antiviral cell-based qHTS; Potency, µM (titrated, usually from 57.9 µM), for the others: at the highest dose activity change, negative = inhibition, usual class: inhibitors; 410,000 tested, 1.2% active; calls by dose curve; tested in HEK293T cells; also: read-out not given here; nearly all actives have a fitted effect of over 45% in size
HCV inhibitor – HCV inhibition; AID 651820; Potency, µM (titrated, usually from 41.8 µM), for inactives: top-dose activity change, negative = inhibition, usual class: inhibitors; 340,000 tested, 3.4% active; Huh7.5.1 HCVcc-Cre infection, luciferase reporter, 44 h
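Compounds are dispensed onto cells plated 4 h earlier at 1,000 per well, with HCVcc-Cre virus (about 0.5 moi) added next. Following 44 h of culture, luminescent signal is measured for 15 sec after 15 min with substrate at room temperature.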
Active calls of the source: *; ? = inconclusive; . = no result shown; [ ] = remark or other dose. Unless noted, calls follow the shape of the dose curve; as a rule, active = well fitted curve in the direction sought with a large enough effect; inconclusive = small, poorly fitted or top-dose-only effect, or another doubt; inactive = no such curve, though single readings can be large; an effect the other way counts as inactive or inconclusive. % is scaled to controls: 0 for no effect and ±100 for the full control effect; potency is read from the fitted curve at half-maximal effect.

SMILES | Lassa entry inh | Marburg entry inh | RE007 growth inh | Sm TGR block | FMDV inh | HCV inhibitor
O=C1C=CC(=C(c2ccc(O)cc2)c2ccc(O)cc2)C=C1 | . | . | 1% | 0% | 13µM* | 10µM*
O=C(O)C1C2C=CC(O2)C1C(=O)NCCC1=CCCCC1 (configuration not stated) | 3% | 30% | -1% | 22µM* | -14% | 6%
CCOc1ccc(NC(=O)c2cc(S(=O)(=O)N3CCN(c4ccccc4F)CC3)ccc2F)cc1 | -4%[46.1 µM] | . | . | 11% | -19% | .
COc1ccc(C(=O)OCCCc2cc3ccccc3c(=O)o2)cc1 | . | . | 1% | 50µM* | 21% | -18%
Cc1cccc(N2C(=O)CSC23C(=O)N(CC(=O)NCc2ccccc2Cl)c2ccccc23)c1 (configuration not stated) | -19%[46.1 µM] | . | . | -2% | -16% | .
CCCCNc1nc(Oc2ccc(=O)n(-c3ccccc3)n2)nc(N(CC)CC)n1 | ? | 5%[46.1 µM] | . | 1% | -25% | .
CCN1CCCC(Sc2nc3c([nH]2)c(=S)n(C)c(=O)n3C)C1 (configuration not stated) | . | . | . | 40µM* | 66% | -3%
COC(=O)[C@@H]1CCCN1C(=O)c1cc(NC(=O)C2CCC2)c2c(c1)nc(-c1ccncc1)n2C | . | . | . | . | -10% | .
CCN(CC)C(=O)c1ccc(NC(=O)Nc2ccccc2F)cc1 | . | . | 13µM* | -7% | -42% | 2%
O=c1c(-c2ccc(Cl)cc2)nc2cnc(N3CCNCC3)nc2n1Cc1ccc(F)cc1 | . | . | . | . | -5% | .
CC1(C)Cc2c(C#N)c(N3CCCC3)nc(-c3ccco3)c2CO1 | . | -1% | . | 3.5µM* | . | .
O=C(Nc1ccc(Br)cc1)c1cccc(S(=O)(=O)Nc2cnc3ccccc3c2)c1 | ? | 2.8µM* | -8% | -5% | -22% | ?
CCOc1ccc(NC(=O)CSc2oc(-c3cccs3)nc2S(=O)(=O)c2ccc(C)cc2)cc1 | 0%[46.1 µM] | -1%[46.1 µM] | . | 0% | -7% | .
CCN(C(=O)c1noc2c1COc1ccc(C)cc1-2)c1cccc(C)c1 | 6%[46.1 µM] | . | . | -3% | -7% | .
COc1ccc(N2C(=O)CC(N3CCN(c4ccccc4OC)CC3)C2=O)cc1 (configuration not stated) | . | . | -26% | ? | 1% | 18%
Cc1ccc(C(=O)c2ccccc2C(=O)OCC(=O)Nc2ccc(SC(F)F)cc2)cc1 | 11µM* | ? | 14% | -8% | -7% | ?
O=C(NCC(c1cccnc1)N1CCOCC1)C(=O)Nc1cccc(Cl)c1 (configuration not stated) | 4%[46.1 µM] | . | . | 5% | -20% | .
CC1=C(C(=O)OCc2ccc([N+](=O)[O-])cc2)N2C(=O)C(NC(=O)Cc3ccccc3)C2SC1 (configuration not stated) | . | . | 2% | -2% | -11% | 4%
Cc1cccc(OCC(=O)Nc2cc(S(=O)(=O)N3CCOCC3)ccc2N2CCCC2)c1C | -22% | -18% | 27% | 3% | -14% | ?
c1coc(C2Nc3cccc4cccc(c34)N2)c1 | . | . | . | 7.9µM* | . | 11%
COC(=O)C1=C(O)/C(=C\c2cc(C)n(-c3ccccc3F)c2C)N=C1C | 3%[46.1 µM] | 3%[46.1 µM] | 0% | 25µM* | 17% | ?
CC(=O)N1CC=CC1(CC(C)C)C(=O)NCCc1c[nH]c2ccccc12 (configuration not stated) | 4% | 13% | 26% | -13% | 0% | -4%
O=c1[nH]c(=O)n(Cc2ccco2)c(O)c1C=NCc1ccco1 | -1% | 22% | 3% | 25µM* | . | 0%
COc1ccc(-n2cc(CNCC3CC(=O)N(C4CC4)C3)c(-c3ccccc3Cl)n2)cc1 (configuration not stated) | ? | 11µM* | -3% | 78% | -13% | -6%
O=C(CSc1c2c(nc3ccc(Cl)cc13)CCCC2)N1CCN(C(=O)c2ccco2)CC1 | . | . | 0% | . | 25µM* | ?
SMILES | Lassa entry inh | Marburg entry inh | RE007 growth inh | Sm TGR block | FMDV inh | HCV inhibitor
COc1ccccc1N1C(=O)C2ON(c3ccccc3)C(c3ccc(N(C)C)cc3)C2C1=O (configuration not stated) | . | -4% | . | 5µM* | . | -1%
Cc1ccc2c(c1)c(=O)c1ccccc1n2CCCC(=O)Nc1ccc(C)c(C)c1 | ? | . | . | -10% | ? | .
COc1ccc(C(=O)N2CCC3(CC2)CN(c2ccc(-c4ccccc4)cc2)C3)cc1 | . | . | . | . | -28% | .
COc1ccc(NS(=O)(=O)c2cccc(C(=O)N3CCN(Cc4cc(OC)ccc4OC)CC3)c2)cc1 | ? | -9%[46.1 µM] | -5% | 2% | -18% | ?
CCOC(=O)C1(CCOc2ccccc2)CCN(Cc2cccc(F)c2)CC1 | . | . | -7% | 9% | ? | ?
Cc1cccc(OCC(=O)Nc2ccc(N3CCN(C(=O)c4ccccc4)CC3)cc2)c1 | -11% | ? | 1% | 3% | 28µM* | ?
Cc1oc(-c2ccc(Cl)cc2)nc1CN1CCCC(C(=O)NCCc2ccc(Cl)cc2)C1 (configuration not stated) | 18%[46.1 µM] | 4%[46.1 µM] | . | 9% | ? | .
O=C1c2cccc3c([N+](=O)[O-])ccc(c23)C(=O)N1c1nccs1 | ? | ? | ? | 1.8µM* | 35µM* | ?
O=C(/C=C/c1ccco1)Nc1nnc(-c2ccco2)s1 | . | . | 8% | -22% | 55% | 3%
Cc1ccc(N2C(=O)NC(=O)C3(Cc4ccccc4N4CCN(c5ccccc5)CC43)C2=O)cc1 (configuration not stated) | -4% | -27% | 23% | 18µM* | 55% | 2%
COc1ccc(NS(=O)(=O)c2cc(NC(=O)c3ccco3)ccc2N2CCCC2)cc1 | ? | ? | -1% | -14% | 50% | 10µM*
CC(C)CON=C1C[C@@H](O)[C@@H](O)[C@@H]2[C@H]3C(=O)N(Cc4ccc5c(c4)OCO5)C(=O)[C@@H]3CC[C@@H]12 | . | -30%[14.2 µM] | . | . | . | .
COc1ccc(CCNc2ncnc3sccc23)cc1OC | ? | ? | -5% | 7% | 28µM* | ?
CCN(CC(=O)NCc1ccc(F)cc1)C(=O)CN1CCN(c2cc(Cl)ccc2C)CC1 | -1% | -23%[46.1 µM] | -5% | -3% | ? | 6.3µM*
O=c1[nH]nc(CNc2ccc(O)cc2)c2ccccc12 | -18% | 1% | -16% | 35µM* | -12% | ?
Cc1ccc(Nc2cc(C)nc(-c3ccccc3O)n2)cc1 | 8% | ? | -3% | 13% | 32% | ?
CCCCc1ccc(Nc2cc(C)nc(-n3nc(C)cc3C)n2)cc1 | ? | . | . | -3% | -24% | .
CCCCC(=O)Nc1cccc(NC(=O)c2ccc3c(c2)OCO3)c1 | -6% | -5% | 4% | 2% | 46% | 2.8µM*
CN(C(=O)c1ccc2nc(N)sc2c1)c1ccccc1 | 13%[46.1 µM] | ? | 7% | 6% | 3% | 4%
CC1CCC2(CC1)NC(=O)N(CC(=O)Nc1cccc(S(=O)(=O)N3CCCCC3)c1)C2=O (configuration not stated) | . | . | -3% | . | -25% | 25µM*
